From PubChem BioAssay (NCI)
This is part of a sample that, as a whole, favours compounds with a hit. Of some 83,000 tested, about 20% had one in any assay.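 The endpoint reported here, percent growth, reads 100 for growth as untreated, 0 for no net growth and -100 for all cells dead.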 A number with no mark means an inactive call. The source made the active and inactive calls. The calls were made as follows: active = growth percent below 10; inactive = the rest.

Key:
Assay in all cases: NCI-60 one-dose screen, 48 h (100 = growth as untreated, 0 = no growth, -100 = all killed)
NCI-H23 lung = settings: 10 µM unless noted
NCI-H226 lung = settings: 10 µM unless noted
NCI-H322M lung = settings: 10 µM unless noted
HOP-62 NSCLC = settings: 10 µM unless noted
NCI-H460 lung = settings: 10 µM unless noted
HOP-92 NSCLC = settings: 10 µM unless noted
NCI-H522 lung = settings: 10 µM
786-0 renal = settings: 10 µM unless noted
COLO 205 colon = settings: 10 µM unless noted

| Compound | growth (NCI-H23 lung) | growth (NCI-H226 lung) | growth (NCI-H322M lung) | growth (HOP-62 NSCLC) | growth (NCI-H460 lung) | growth (HOP-92 NSCLC) | growth (NCI-H522 lung) | growth (786-0 renal) | growth (COLO 205 colon) |
| --- | --- | --- | --- | --- | --- | --- | --- | --- | --- |
| Cc1ncc(C(=O)Nc2ccc(CN3CCN(C)CC3)c(C(F)(F)F)c2)cc1C#Cc1cncc2ncccc12 | 45.7% | 46.7% | 51% | 59.4% | 61% | 60.3% | 86.5% | -85.8% (active) | 32.2% |
| Cc1cc2ccccn2c1C(=O)c1ccc(C(=O)c2ccccc2)cc1 | 84% | 86.9% | 90.1% | 98.4% | 97.3% | 82.3% | 79.7% | 84.9% | 102% |
| CC(NC(N)=S)c1ccccc1 (centres undefined) | 110% | 101% | 97.8% | 85.6% | 101% | 106% | 102% | 98% | 107% |
| CC(=O)Nc1ccc(C(=O)COc2cccc(/C=C3\CCc4ccccc4C3=O)c2)cc1 | 84.4% | 70.7% | 105% | 104% | 97.1% | 70.8% | 63.1% | 92.9% | 130% |
| COc1ccc2c(c1)CC/C(=C\c1ccc(OCC(=O)Nc3nc4ccccc4s3)cc1)C2=O | 79.5% | 90.4% | 98.6% | 83.2% | 113% | 61.1% | 85.4% | 92.3% | 122% |
| Cn1cnc([N+](=O)[O-])c1Sc1nc(N)nc2nc[nH]c12 | 52.9% | 74.1% | 77.3% | 22.8% | 20.6% | -3.12% (active) | 41.3% | 14.6% | 96.9% |
| Cc1cc(C)c(C(=O)c2cccs2)c(C)c1 | 100% | 99.8% | 106% | 95.2% | 109% | 74.4% | 93.3% | 100% | 103% |
| C/C=C(/C(=C/C)c1ccc(O)cc1)c1ccc(O)cc1 | 48% | 69.9% | 27.4% | 36% | 20.2% | 58.5% | 55.3% | 39.3% | 73.9% |
| O=C(Nc1ccc(Cl)cc1)Nc1ccccc1CNc1nc(Nc2ccc(OCCN3CCCC3)cc2)ncc1Cl | 33.5% | 97% | 101% | 82.2% | -77.7% (active) | 72.9% | -17% (active) | -86.6% (active) | 37.8% |
| Cc1ccc(S(=O)(=O)NCCN2c3nc4ccccc4cc3Sc3cc4ccccc4nc32)cc1 | 56.9% | 65.6% | 91.7% | 55.8% | 70.8% | 15.7% | 52.8% | 61.9% | 113% |
| COc1cc(/C=C2\CN(C)CC3=C2Nc2nc(SC)[nH]c(=O)c2C3c2cc(OC)c(OC)c(OC)c2)cc(OC)c1OC (centres undefined) | 49.4% | 72.1% | 86.7% | 69.8% | 10.1% | 82.7% | 37.8% | 67.4% | 31.2% |
| COc1ccc(C(=O)COc2ccc(/C=C3\Oc4ccc5ccccc5c4C3=O)cc2)cc1 | 90.7% | 107% | 100% | 104% | 110% | 94.9% | 64% | 106% | 121% |
| O=C(COc1ccc(/C=C2\Oc3ccc4ccccc4c3C2=O)cc1)c1ccc(Cl)cc1 | 98.2% | 106% | 102% | 105% | 110% | 97.7% | 61.9% | 106% | 124% |
| NC(=O)NS(=O)(=O)c1ccc(N2N=C(C(F)(F)F)CC2c2cc(C(F)(F)F)cc(C(F)(F)F)c2)cc1 (centres undefined) | 91.3% | 101% | 88.4% | 103% | 81.3% | 49.8% | 38.4% | 95.2% | 99.8% |
| CN1CCC[C@@H]1CCO[C@](C)(c1ccccc1)c1ccc(Cl)cc1 | 79.9% | 75.5% | 78.4% | 75.2% | 91.3% | 51.6% | 88% | 66.5% | 20% |
| COc1ccc(/C=C/C(=O)c2cccc(NS(C)(=O)=O)c2)cc1 | 69.6% | 85.7% | 92.2% | 90.2% | 96.4% | 60.5% | 66.5% | 75.7% | 102% |
| Cc1nn(-c2nc3ccccc3s2)c(C)c1Oc1ccccc1O | 109% | 80.5% | 101% | 53.3% | 24.6% | 93.2% | 59.9% | 89.2% | 92.3% |
| CC(C)=CCNc1ncnc2c1ncn2C1OC(COP(=O)(O)O)C(O)C1O (centres undefined) | 57.8% | 45.7% | 41.1% | 46.1% | 80.3% | 74.5% | 9.55% (active) | 43.3% | 63% |
| COCCCNS(=O)(=O)c1ncnc2nc[nH]c12 | 96.4% | 134% | 119% | 93.4% | 105% | 120% | 119% | 98.9% | 112% |
| COc1ccc(CNC(=O)c2c(C)n([O-])c3ccc(OC)cc3[n+]2=O)cc1 | 98.2% | 110% | 89.7% | 105% | 118% | -1.17% (active) | -2.57% (active) | 96% | 108% |
| Nc1ccn(C2O[C@H](CO)[C@@H](O)[C@@H]2O)c(=O)n1 (some centres undefined) | 28.2% | 34.3% | 62.6% | 26.7% | 6.43% (active) | 53.8% | 68.1% | 10.2% | 57.3% |
| O=c1ncc(-c2ccc(C(F)(F)F)cc2)c(NC2CCCCCC2)[nH]1 | 64.9% | 71.5% | 90.9% | 64% | 55.1% | -2.61% (active) | 29% | 76.7% | 46.2% |
| CC[C@H]1CN2CCc3cc(OC)c(OC)cc3C2C[C@@H]1CC1NCCc2cc(OC)c(OC)cc21 (some centres undefined) | -34.3% (active) | -25.4% (active) | -23.2% (active) | -29.4% (active) | -25.6% (active) | -17.8% (active) | -71.2% (active) | -19.6% (active) | -66.1% (active) |
| Cc1ccc(/C=C/C(=O)c2ccc(F)cc2)s1 | 85% | 85.1% | 94.2% | 103% | 80.6% | 64% | 62.8% | 76.7% | 108% |
| Cc1c2oc3c(C)ccc(C(=O)OC(C)C4NC(=O)C(C(C)C)N(C)C(=O)CN(C)C(=O)C5CCCN5C(=O)C(C(C)C)NC4=O)c3nc-2c(C(=O)OC(C)C2NC(=O)C(C(C)C)N(C)C(=O)CN(C)C(=O)C3CCCN3C(=O)C(C(C)C)NC2=O)c(N)c1=O (centres undefined) | -7.25% (active) | -40.7% (active) | 1.84% (active) | -20.4% (active) | 5.45% (active) | -15.7% (active) | -60.1% (active) | -11.9% (active) | -63.8% (active) |
| C[C@]12CCC(=O)C=C1CCC1C2[C@@H](O)C[C@@]2(C)C1CC[C@]2(O)C(=O)COC(=O)CCC(=O)O (some centres undefined) | 106% | 77.4% | 95.4% | 112% | 102% | 60.6% | 107% | 116% | 110% |
